{
  "source": "PubChem BioAssay AID977622",
  "about": "(Broad Institute, 2014)",
  "key": {"[1]": {"assay": "growth inhibition of wild-type GFP E. coli, dose response, h38 mutant RFP, cherry-pick (AID 977622)", "settings": "activity change: E. coli mixed culture, total growth OD600 at 50 uM, at 50 µM"}, "[2]": {"system": "E. coli h38 humanized mutant ribosome RFP fluorescence, mixed culture, 24 h", "assay": "growth inhibition of wild-type GFP E. coli, dose response, h38 mutant RFP, cherry-pick (AID 977622)", "settings": "h38 mutant RFP at 50 uM; at 50 µM"}},
  "note": "Among all 1,900 compounds or so, fewer than 10 were called active. About 39% were inconclusive and are not listed.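 How the source made its calls: active means Green signal of the normal strain falls at least twice as much as red signal of the resistant mutant, with overall culture growth loss under a set limit; inconclusive means no clear call, values can overlap the other calls; inactive means the rest.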 These entries were drawn from the full list.",
  "data": [
    {"smiles": "O=C(CCc1nc2ccccc2s1)OCC(=O)c1ccccc1", "values": [
      {"measurement": "activity change", "setting": "[1]", "value": 6.3, "unit": "%"},
      {"measurement": "outcome", "setting": "[1]", "value": "inactive"},
      {"measurement": "activity change", "setting": "[2]", "value": -0.655, "unit": "%"}
    ]},
    {"smiles": "Cc1ccc2nc(N(CCN(C)C)C(=O)C3CCN(S(=O)(=O)c4cccs4)CC3)sc2c1", "values": [
      {"measurement": "activity change", "setting": "[1]", "value": -21.5, "unit": "%"},
      {"measurement": "outcome", "setting": "[1]", "value": "inactive"}
    ]},
    {"smiles": "Cc1cccc(-c2ccc([C@@H]3[C@@H](CO)N4CCCCN(S(=O)(=O)c5ccccc5C)C[C@@H]34)cc2)c1", "values": [
      {"measurement": "activity change", "setting": "[1]", "value": -8.54, "unit": "%"},
      {"measurement": "outcome", "setting": "[1]", "value": "inactive"},
      {"measurement": "activity change", "setting": "[2]", "value": 21, "unit": "%"}
    ]},
    {"smiles": "COc1ccc(C#Cc2ccc([C@H]3[C@@H](CO)N4CCCCN(C(=O)Nc5cccc(F)c5)C[C@H]34)cc2)cc1", "values": [
      {"measurement": "activity change", "setting": "[1]", "value": -17.6, "unit": "%"},
      {"measurement": "outcome", "setting": "[1]", "value": "inactive"},
      {"measurement": "activity change", "setting": "[2]", "value": 73.7, "unit": "%"}
    ]},
    {"smiles": "Cc1cc(C)n(CC(O)COc2ccc3ccccc3c2)n1", "note": "(stereo not given)", "values": [
      {"measurement": "activity change", "setting": "[1]", "value": 4.91, "unit": "%"},
      {"measurement": "outcome", "setting": "[1]", "value": "inactive"},
      {"measurement": "activity change", "setting": "[2]", "value": 10.9, "unit": "%"}
    ]},
    {"smiles": "N#Cc1nc(COc2cccc(Cl)c2)oc1N1CCCC1", "values": [
      {"measurement": "activity change", "setting": "[1]", "value": -6.55, "unit": "%"},
      {"measurement": "outcome", "setting": "[1]", "value": "inactive"}
    ]},
    {"smiles": "COc1ccc(CC(=O)NCc2csc(-c3cccs3)n2)cc1OC", "values": [
      {"measurement": "activity change", "setting": "[1]", "value": -8.86, "unit": "%"},
      {"measurement": "outcome", "setting": "[1]", "value": "inactive"},
      {"measurement": "activity change", "setting": "[2]", "value": -8.02, "unit": "%"}
    ]},
    {"smiles": "Cc1ccc(-n2c(SCC(N)=O)nnc2-c2cnccn2)cc1", "values": [
      {"measurement": "activity change", "setting": "[1]", "value": -6.07, "unit": "%"},
      {"measurement": "outcome", "setting": "[1]", "value": "inactive"},
      {"measurement": "activity change", "setting": "[2]", "value": -24.8, "unit": "%"}
    ]},
    {"smiles": "COc1ccc(C)c2sc(N(CCN(C)C)C(=O)c3ccc(S(=O)(=O)N(C)c4ccccc4)cc3)nc12", "values": [
      {"measurement": "activity change", "setting": "[1]", "value": -16.8, "unit": "%"},
      {"measurement": "outcome", "setting": "[1]", "value": "inactive"},
      {"measurement": "activity change", "setting": "[2]", "value": 11, "unit": "%"}
    ]},
    {"smiles": "CCCc1nc2ccc(Br)cn2c1Cc1cccc(Cl)c1", "values": [
      {"measurement": "activity change", "setting": "[1]", "value": -8.44, "unit": "%"},
      {"measurement": "outcome", "setting": "[1]", "value": "inactive"},
      {"measurement": "activity change", "setting": "[2]", "value": 4.58, "unit": "%"}
    ]},
    {"smiles": "CS(=O)(=O)c1ccc(Cl)c(NC(=O)COC(=O)c2c(Cl)cccc2Cl)c1", "values": [
      {"measurement": "activity change", "setting": "[1]", "value": -7.03, "unit": "%"},
      {"measurement": "outcome", "setting": "[1]", "value": "inactive"},
      {"measurement": "activity change", "setting": "[2]", "value": -3.81, "unit": "%"}
    ]},
    {"smiles": "COc1ccc(Cc2c(-c3cccc(Cl)c3)nc3ccc(Cl)cn23)c(C)c1", "values": [
      {"measurement": "activity change", "setting": "[1]", "value": -9.93, "unit": "%"},
      {"measurement": "outcome", "setting": "[1]", "value": "inactive"},
      {"measurement": "activity change", "setting": "[2]", "value": 1.24, "unit": "%"}
    ]},
    {"smiles": "OC1CCN(c2c3c(nc4cc(-c5cccc(F)c5)nn24)CCCC3)CC1", "values": [
      {"measurement": "activity change", "setting": "[1]", "value": -19, "unit": "%"},
      {"measurement": "outcome", "setting": "[1]", "value": "inactive"},
      {"measurement": "activity change", "setting": "[2]", "value": -5.04, "unit": "%"}
    ]},
    {"smiles": "CN(Cc1ccccc1NS(=O)(=O)c1ccc(Cl)cc1)C1CCCCC1", "values": [
      {"measurement": "activity change", "setting": "[1]", "value": 4.68, "unit": "%"},
      {"measurement": "outcome", "setting": "[1]", "value": "inactive"},
      {"measurement": "activity change", "setting": "[2]", "value": 25.7, "unit": "%"}
    ]},
    {"smiles": "O=C1c2ccccc2CSc2c(O)cccc21", "values": [
      {"measurement": "activity change", "setting": "[1]", "value": -41.7, "unit": "%"},
      {"measurement": "outcome", "setting": "[1]", "value": "inactive"},
      {"measurement": "activity change", "setting": "[2]", "value": -51.2, "unit": "%"}
    ]},
    {"smiles": "CCN(CC)CCNC(=O)c1cc2cc3ccc(OC)cc3nc2o1", "values": [
      {"measurement": "activity change", "setting": "[1]", "value": -17.2, "unit": "%"},
      {"measurement": "outcome", "setting": "[1]", "value": "inactive"},
      {"measurement": "activity change", "setting": "[2]", "value": -1.99, "unit": "%"}
    ]},
    {"smiles": "C[C@H](CO)N1C[C@H](C)[C@@H](CN(C)C(=O)CCCN(C)C)OCCCC[C@H](C)Oc2ccc(NC(=O)Nc3cccc4ccccc34)cc2C1=O", "values": [
      {"measurement": "activity change", "setting": "[1]", "value": 1.54, "unit": "%"},
      {"measurement": "outcome", "setting": "[1]", "value": "inactive"},
      {"measurement": "activity change", "setting": "[2]", "value": -2.48, "unit": "%"}
    ]},
    {"smiles": "COc1ccccc1NC(=O)COC(=O)Cc1c[nH]c2ccccc12", "values": [
      {"measurement": "activity change", "setting": "[1]", "value": -29.2, "unit": "%"},
      {"measurement": "outcome", "setting": "[1]", "value": "inactive"},
      {"measurement": "activity change", "setting": "[2]", "value": -34.7, "unit": "%"}
    ]},
    {"smiles": "NC(=O)c1ccsc1NC(=O)COC(=O)Cc1ccc(F)cc1", "values": [
      {"measurement": "activity change", "setting": "[1]", "value": -13.5, "unit": "%"},
      {"measurement": "outcome", "setting": "[1]", "value": "inactive"},
      {"measurement": "activity change", "setting": "[2]", "value": -23.2, "unit": "%"}
    ]},
    {"smiles": "COc1cccc(C(=O)Nc2nnc(S(=O)(=O)N(C)Cc3ccccc3)s2)c1", "values": [
      {"measurement": "activity change", "setting": "[1]", "value": -30.6, "unit": "%"},
      {"measurement": "outcome", "setting": "[1]", "value": "inactive"},
      {"measurement": "activity change", "setting": "[2]", "value": -13.1, "unit": "%"}
    ]},
    {"smiles": "Cc1noc(C)c1NC(=O)Nc1ccc2c(c1)C(=O)N([C@H](C)CO)C[C@@H](C)[C@@H](CN(C)C(=O)Nc1ccc3c(c1)OCO3)OCCCC[C@@H](C)O2", "values": [
      {"measurement": "activity change", "setting": "[1]", "value": -6.3, "unit": "%"},
      {"measurement": "outcome", "setting": "[1]", "value": "inactive"},
      {"measurement": "activity change", "setting": "[2]", "value": -16.3, "unit": "%"}
    ]},
    {"smiles": "CC(NC(=O)c1c(N)[nH]c(C(=O)c2ccccc2)c1-c1ccccc1Br)c1cccc2ccccc12", "note": "(stereo not given)", "values": [
      {"measurement": "activity change", "setting": "[1]", "value": -15.6, "unit": "%"},
      {"measurement": "outcome", "setting": "[1]", "value": "inactive"},
      {"measurement": "activity change", "setting": "[2]", "value": 41.2, "unit": "%"}
    ]},
    {"smiles": "COC(=O)CN1C(=S)N(c2ccc(F)cc2)C(=O)C1CC(=O)Nc1ccc(F)cc1", "note": "(stereo not given)", "values": [
      {"measurement": "activity change", "setting": "[1]", "value": -1.47, "unit": "%"},
      {"measurement": "outcome", "setting": "[1]", "value": "inactive"},
      {"measurement": "activity change", "setting": "[2]", "value": -5.83, "unit": "%"}
    ]},
    {"smiles": "COc1cc(OC)cc(C(=O)N[C@H](C(=O)OCC(=O)Nc2ccc(F)c(F)c2F)C(C)C)c1", "values": [
      {"measurement": "activity change", "setting": "[1]", "value": -1.83, "unit": "%"},
      {"measurement": "outcome", "setting": "[1]", "value": "inactive"},
      {"measurement": "activity change", "setting": "[2]", "value": -9.06, "unit": "%"}
    ]}
  ]
}
